Measured values as given in PubChem BioAssay (NCATS).
Results filed as inconclusive are left out. The source made the active and inactive calls. Calls follow the shape of the dose curve; as a rule, active = well fitted curve in the direction sought with a large enough effect; inconclusive = small, poorly fitted or top-dose-only effect, or another doubt; inactive = no such curve, though single readings can be large; an effect the other way counts as inactive or inconclusive.

Experiments:
NIH3T3 = assay: qHTS assay to identify novel small-molecules to repurpose for Merkel cell carcinoma treatment (AID 1296009); conditions: MCC and control cell lines, CellTiter-Glo viability, 72 h; at 44.8 µM (top of the series) unless noted; also: nearly all actives have a fitted effect of over 60% in size
In short: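 qHTS format: cells treated with library compounds in DMSO across 8 (NPC) or 11 (MIPE) concentrations. Readout after 72 hr at 37 degree celsius was CellTiter-Glo luminescence.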

C33A = assay: Primary qHTS to identify gynecologic anti-cancer compounds using libraries of approved drugs and bioactive compounds (AID 1345084); conditions: Gynecologic cancer cell panel viability, ATPlite luminescence, 48 h; series mostly up to 57.5 µM; also: % is scaled to controls: 0 for no effect and ±100 for the full control effect; nearly all actives have a fitted effect of over 55% in size
In short: (§1)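 In this quantitative HTS, cell killing is estimated from loss of ATP-dependent luciferase light. Cells see five compound concentrations over a 48 h exposure.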

CASKI = assay: as above; conditions: Gynecologic cancer cell panel viability, ATPlite luminescence, 48 h; series mostly up to 57.5 µM
In short: as §1

CAOV3 = assay: as above; conditions: Gynecologic cancer cell panel viability, ATPlite luminescence, 48 h; series mostly up to 57.5 µM
In short: as §1

C=CC1(C)CC2=CCC3C(C)(C(=O)O)CCCC3(C)C2CC1OC(C)=O (stereo unspecified)
inactive: outcome (NIH3T3) | Potency (C33A) | Potency (CASKI)

C/C=C(\C)C(=O)O[C@@H](C)[C@H]1CC[C@]2(O)C3CCC4C[C@@H](OC5CC(OC)C(OC6CC(OC)C(OC7CC(OC)C(OC8OC(C)C(OC9OC(CO)C(O)C(O)C9O)C(OC)C8O)C(C)O7)C(C)O6)C(C)O5)CC[C@]4(C)C3[C@H](O)[C@@H](O)[C@]12C (stereo partly specified)
inactive: outcome (NIH3T3) inactive [at 9.27 µM] | activity change, negative = cytotoxicity (C33A) 19.4% [at 6.55 µM] | activity change, negative = cytotoxicity (CAOV3) 3.47% [at 6.55 µM] | activity change, negative = cytotoxicity (CASKI) -2.65% [at 6.55 µM]

CC1=CC(=O)CC(C)(C)C1CCC(C)OC1OC(COC(=O)c2cc(O)c(O)c(O)c2)C(O)C(O)C1O (stereo unspecified)
inactive: outcome (NIH3T3) inactive [at 17.4 µM] | Potency (C33A) | Potency (CAOV3) | Potency (CASKI)

O=C(O[C@H]1[C@@H]2C=CO[C@@H](O[C@@H]3O[C@H](CO)[C@@H](O)[C@H](O)[C@H]3O)[C@@H]2[C@@]2(CO)O[C@@H]12)c1ccc(O)c(O)c1
inactive: outcome (NIH3T3) inactive [at 17.4 µM] | Potency (C33A) | Potency (CAOV3) | Potency (CASKI)

FC(F)(F)c1cc(C(F)(F)F)c2ccc3nc(-c4nnco4)cn3c2n1
inactive: outcome (NIH3T3) | Potency (C33A) | Potency (CAOV3) | Potency (CASKI)

COc1ccc(C(=O)O[C@H]2CC(C)=CC[C@@]3(C)[C@@H](OC(C)=O)C[C@@](O)(C(C)C)[C@H]23)cc1
inactive: outcome (NIH3T3) inactive [at 17.4 µM] | Potency (C33A) | Potency (CASKI)

COc1cc(-c2cccc(O)c2)cc2c1OCO2
inactive: outcome (NIH3T3) | Potency (C33A) | Potency (CAOV3) | Potency (CASKI)

C[C@@H]1O[C@@H](O[C@@H]2[C@@H](O)[C@@H](O)[C@H](O[C@@H]3[C@@H](O)[C@@H](O[C@]4(CO)O[C@H](CO)[C@@H](O)[C@@H]4OC(=O)/C=C/c4ccc(O)cc4)O[C@H](CO)[C@H]3OC(=O)/C=C/c3ccc(O)cc3)O[C@H]2C)[C@H](O)[C@H](O)[C@H]1O
inactive: outcome (NIH3T3) inactive [at 9.27 µM] | activity change, negative = cytotoxicity (C33A) 0.544% [at 11.6 µM] | activity change, negative = cytotoxicity (CASKI) -0.379% [at 11.6 µM]

NCCOCCOCCNC(=O)Cc1ccc(Nc2nc(NCc3ccc(F)cc3)nc(NCC3CCCCC3)n2)cc1
inactive: outcome (NIH3T3) | Potency (C33A) | Potency (CAOV3) | Potency (CASKI)

COC1C=C([C@@H]2CC=C3[C@@]4(C)C(CC[C@]32C)[C@@]2(C)C=CC(=O)C(C)(C)C2C[C@H]4OC(C)=O)C(=O)O1 (stereo partly specified)
inactive: outcome (NIH3T3) inactive [at 17.4 µM] | Potency (C33A) | Potency (CASKI)

O=S(=O)(NC1CCNCC1)c1cc(S(=O)(=O)c2ccccc2)ccc1C(F)(F)F
inactive: outcome (NIH3T3) | Potency (C33A) | Potency (CAOV3) | Potency (CASKI)

CC1(C(=O)O)CCCC2(C)C1CCC13CC(CCC21)C1(CO)OC31 (stereo unspecified)
inactive: outcome (NIH3T3) | Potency (C33A) | Potency (CAOV3) | Potency (CASKI)

C=Cc1cc(O)cc2nc(-c3ccc(O)c(F)c3)oc12
inactive: outcome (NIH3T3) | Potency (C33A) | Potency (CAOV3) | Potency (CASKI)

CCC(C)(O)C(O)C(=O)OCc1ccc(O[C@@H]2O[C@H](CO)[C@@H](O)[C@H](O)[C@H]2O)c(OC)c1 (stereo partly specified)
inactive: outcome (NIH3T3) inactive [at 17.4 µM] | Potency (C33A) | Potency (CAOV3) | Potency (CASKI)

C[C@]12C=CC(=O)C=C1CC[C@@H]1[C@@H]2[C@@H](O)C[C@@]2(C)[C@H]1CC[C@]2(O)C(=O)COC(=O)CCC(=O)O
inactive: outcome (NIH3T3) | Potency (C33A) | Potency (CASKI)

CC1=CCC2C(C)(CO)CCCC2(C)C1CC12OC1C(O)C(CO)=CC2O (stereo unspecified)
inactive: outcome (NIH3T3) | Potency (C33A) | Potency (CASKI)

CC1OC(OC2C(O)C(C(=O)O)OC(OC3CCC4(C)C(CCC5(C)C4C=CC4=C6CC(C)(C)CC(O)C6(C)CCC45C)C3(C)C)C2OC2OCC(O)C(O)C2O)C(O)C(O)C1O (stereo unspecified)
inactive: outcome (NIH3T3) inactive [at 9.27 µM] | activity change, negative = cytotoxicity (C33A) 25.5% [at 11.6 µM] | activity change, negative = cytotoxicity (CAOV3) 25.6% [at 11.6 µM] | activity change, negative = cytotoxicity (CASKI) 17.4% [at 11.6 µM]

CC1CC(=O)C2=C(O1)OC1(C)CCC3C(C)(C)C=CC(=O)C3(C)C1C2 (stereo unspecified)
inactive: outcome (NIH3T3) | Potency (C33A) | Potency (CASKI)

CCN(c1cc(C#CCN2CCOCC2)cc(C(=O)NCc2c(C)cc(C)[nH]c2=O)c1C)C1CCC(N(C)CCOC)CC1 (stereo unspecified)
inactive: outcome (NIH3T3) | Potency (C33A) | Potency (CASKI)

C=CC(C)(O)CC/C=C(\C)C(=O)OCC1OC(OC2CCC3(C)C(CCC4(C)C3CC=C3C5CC(C)(C)C(O)CC5(C(=O)O)CCC34C)C2(C)C)C(O)C(OC2OC(CO)C(O)C(OC3OC(CO)C(O)C(OC4OC(COC5OC(CO)C(O)C(O)C5O)C(O)C(O)C4O)C3O)C2O)C1O (stereo unspecified)
inactive: outcome (NIH3T3) inactive [at 9.27 µM] | activity change, negative = cytotoxicity (C33A) 4.36% [at 6.55 µM] | activity change, negative = cytotoxicity (CASKI) 11.9% [at 6.55 µM]
